# PMC4336329 (PLoS ONE, 2015)
# In all, about 310,000 compounds went through this assay and about 14,000 (4.5%) showed an effect of 50% or more. Effects have a minus sign here. The list comes from a sample in which strong results are over-represented; it also holds similar structures and randomly drawn compounds.
# Target: human ether-à-go-go-related gene (hERG) potassium channel (human, UniProt Q12809)
# Test: primary screen, population patch clamp on CHO cells stably expressing hERG; higher = less effect of the substance
# 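Further: peak tail current of the secondary pulse compared with the same well before compound.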
# Chain of human ether-à-go-go-related gene (hERG) potassium channel (Q12809 whole entry, looked up): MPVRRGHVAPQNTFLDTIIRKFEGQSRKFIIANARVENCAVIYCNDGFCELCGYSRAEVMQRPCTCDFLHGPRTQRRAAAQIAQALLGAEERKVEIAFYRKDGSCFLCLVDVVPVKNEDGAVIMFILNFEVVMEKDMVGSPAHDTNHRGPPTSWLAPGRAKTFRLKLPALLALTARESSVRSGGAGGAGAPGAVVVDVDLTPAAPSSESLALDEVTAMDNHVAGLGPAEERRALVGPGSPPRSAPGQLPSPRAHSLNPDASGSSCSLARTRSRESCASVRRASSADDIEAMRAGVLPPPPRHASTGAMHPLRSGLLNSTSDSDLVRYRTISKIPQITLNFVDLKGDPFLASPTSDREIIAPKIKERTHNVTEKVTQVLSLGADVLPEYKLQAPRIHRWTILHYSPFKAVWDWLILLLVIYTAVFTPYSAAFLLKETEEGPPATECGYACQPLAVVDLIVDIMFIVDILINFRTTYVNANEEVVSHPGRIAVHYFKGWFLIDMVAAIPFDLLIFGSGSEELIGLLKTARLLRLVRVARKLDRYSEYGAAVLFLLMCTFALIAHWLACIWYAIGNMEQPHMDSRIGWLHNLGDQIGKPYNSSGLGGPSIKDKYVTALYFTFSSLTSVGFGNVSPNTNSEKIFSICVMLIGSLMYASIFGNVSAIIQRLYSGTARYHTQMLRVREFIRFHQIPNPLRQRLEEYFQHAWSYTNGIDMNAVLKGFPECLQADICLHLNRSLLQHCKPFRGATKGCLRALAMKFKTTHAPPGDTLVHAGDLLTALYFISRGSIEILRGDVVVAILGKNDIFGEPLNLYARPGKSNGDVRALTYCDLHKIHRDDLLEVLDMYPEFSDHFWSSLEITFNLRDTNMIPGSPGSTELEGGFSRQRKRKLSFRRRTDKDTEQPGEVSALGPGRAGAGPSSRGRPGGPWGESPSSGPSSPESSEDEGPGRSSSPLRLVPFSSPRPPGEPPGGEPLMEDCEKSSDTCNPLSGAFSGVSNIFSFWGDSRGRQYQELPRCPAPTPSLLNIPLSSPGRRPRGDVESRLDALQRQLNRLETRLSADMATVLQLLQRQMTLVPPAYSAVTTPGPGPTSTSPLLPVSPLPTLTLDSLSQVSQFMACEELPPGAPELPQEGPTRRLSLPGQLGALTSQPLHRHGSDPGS
row,Compound,"hERG current change (%, negative = inhibition) at 10uM [%]"
1,Cc1c(C(=O)N2CCCCC2)c(S(=O)(=O)Nc2cccc(Br)c2)c(C)n1C,-4.02
2,CC(/C=C/c1cccc([N+](=O)[O-])c1)=N/NC(=O)c1cccnc1,-22.7
3,CN(CC(O)COC(c1ccccc1)c1ccccc1)C1CCCCC1 (centres unmarked),-68.4
4,CCOC(=O)C1CCCN(Cc2nc(Cc3cccc(F)c3)no2)C1 (centres unmarked),-6.6
5,O=C(NC1CCN(Cc2ccccc2)CC1)c1c(F)cccc1F,-24.4
6,Clc1ccc(Nc2c3c(nc4ncnn24)CCC3)cc1,8.29
7,CC(NC(=O)c1ccc(Cl)cc1)C1CC2CCC1C2 (centres unmarked),2.08
8,Cc1ccc(CN2CCN(CC(=O)N/N=C/c3ccccc3F)CC2)cc1,-66.4
9,O=C(O)C1=C[C@H](c2ccc(C(F)(F)F)cc2)C[C@H](OCc2ccc(CO)cc2)O1,21.5
10,COc1cccc(CN2CCN(CC(=O)Nc3ccccc3Cl)CC2)c1,-72
11,CC(=O)NC(CC(=O)Nc1nc(-c2ccccc2)c(C(C)=O)s1)c1ccccc1 (centres unmarked),-44.4
12,O=C(CN1CCCCCC1)Nc1ccc(Cl)cn1,1.45
13,CC(=O)c1c(C)[nH]c(C(=O)Nc2ccc(Cl)cc2)c1C,-9.14
14,Cc1cc(=O)n2nc(N3CCC(C(=O)NCc4cccc(Cl)c4)CC3)sc2n1,-43.7
15,CCOC(=O)C1(CCc2ccccc2)CCN(Cc2csc(C(C)=O)c2)CC1,-74.8
16,CC1(C)c2ccccc2N2CC(=O)NC21/C=C/c1ccco1 (centres unmarked),2.9
17,Fc1ccc(CNCCc2ccccc2F)cc1,-2.59
18,O=S(=O)(c1ccc(C(F)(F)F)cc1)N1CCCN(c2ccc(C(F)(F)F)cn2)CC1,5.3
19,CCCCN1C[C@H](Cc2ccccc2)[C@@H](CC(=O)NCc2ccc(OC)cc2)C1=O,-61.8
20,N#CC(C#N)=C1C=CC=CN1/C(=C\c1ccco1)C(=O)c1ccc(Br)cc1,-46.5
21,CCOc1ccc(CCNC(=O)CSCC(=O)Nc2cccc(C)c2)cc1OCC,-8.35
22,CC(C)c1onc(C(=O)N2CCN(c3ccccc3)CC2)c1[N+](=O)[O-],14.1

row,Compound,"hERG current change (%, negative = inhibition) at 10uM [%]"
1,O=C(NCCC1CCCCN1S(=O)(=O)c1ccccc1)C(=O)Nc1ccccc1 (centres unmarked),-12.3
2,Cc1ccc(S(=O)(=O)N2c3ccccc3OCC2c2ccccc2)cc1 (centres unmarked),23
3,COC(=O)c1[nH]c2cc(OC)ccc2c1NC(=O)CCN1CCN(c2cccc(C)c2C)CC1,-16.4
4,CC(=O)c1cccc(NC(=O)CCn2c(=S)oc3ccccc32)c1,9.8
5,COC(=O)c1cccc(-n2nnnc2SCC(=O)Nc2nc3c(s2)CCCC3)c1,-0.926
6,CNC(=O)c1c[nH]n2c(=O)c(Cc3ccccc3F)c(C)nc12,16.9
7,Cc1ccc(C(=O)N/C(=C/c2cccs2)C(=O)N2CCCCCC2)cc1,-46
8,Cc1nonc1OCC(C)(COc1nonc1C)NC(=O)c1ccccc1,-6.59
9,COc1cccc(-c2cccc(NC(=O)C3CCN(C4CCOCC4)CC3)c2)c1,-42
10,Cc1nc2c(-c3ccc(F)cc3)c(C)nn2c(C)c1CCC(=O)N1CCC2(CC1)OCCO2,-67.8
11,CN(c1ccc(C(=O)N2CCOCC2)cc1)S(=O)(=O)c1cccs1,29
12,COc1ccc(OCC(=O)Nc2ccccc2Cl)cc1,13.7
13,O=C(NC(=S)NN1CCCCC1c1cccnc1)c1ccc(Cl)cc1Cl (centres unmarked),-6.98
14,Cc1ccc(N(C)C(=O)n2cnc3ccccc32)cc1,-1.52
15,CC1CCN(CC(=O)Nc2cccc([N+](=O)[O-])c2)CC1,3.53
16,COc1ccccc1-c1cc2nc(C)c(CCC(=O)NC(C)CCc3ccco3)c(C)n2n1 (centres unmarked),-62.5
17,Cc1ccc(C(=O)N/C(=C\c2ccc(Cl)cc2)C(=O)NCC2CCCO2)cc1 (centres unmarked),-49
18,Cn1nc(C(=O)NC2CCCCC2)c2c1-c1ccccc1SC2,-3.08
19,CN(C)C(=O)c1ccccc1Sc1cc(Cl)ccc1Cl,-14.5
20,Cc1c(CC(=O)NCCCO)c(=O)oc2cc3c(cc12)CCC(C)(C)O3,17.6
21,CCOc1ccc2nc(SCC(=O)c3ccc(O)cc3O)sc2c1,14.5
22,COC(=O)N1N=C(c2ccc(Br)cc2)CC1(O)C(F)(F)F (centres unmarked),-1.71

row,Compound,"hERG current change (%, negative = inhibition) at 10uM [%]"
1,COc1ccc(CSc2ncn[nH]2)cc1[N+](=O)[O-],2.83
2,Cl.OCCN1CCN(CCOc2cccc(Cl)c2)CC1,-15.6
3,Cc1oc(-c2ccc(Cl)cc2)nc1CN1CCCC(C(=O)NCc2ccccn2)C1 (centres unmarked),-67.8
4,Cc1oc2c(C)c3oc(=O)c(CCC(=O)NCCCN4CCOCC4)c(C)c3cc2c1C,-6.99
5,CC(Sc1nnc(-c2cccs2)n1-c1ccccc1)C(=O)NCc1ccc2c(c1)OCO2 (centres unmarked),-74.8
6,Cc1nn2c(NCCN3CCOCC3)c3c(nc2c1-c1ccccc1)CCCC3,-76.5
7,CCOc1ccccc1NC(=O)c1cc(SC)ccc1Cl,50.4
8,NC(=O)COc1ccc(C(=O)NCC2(N3CCOCC3)CCCCC2)cc1,6.98
9,CSc1ccc(CN2CCCC(N3CCN(c4ccccc4)CC3)C2)cc1 (centres unmarked),-64.2
10,COc1ccc(C(=O)N(Cc2ccco2)Cc2cccs2)c(O)c1,-6.63
11,CC(=O)Nc1ccccc1NC(=O)COc1cccc2ccccc12,18.9
12,NC(=O)CSc1nc(-c2ccccc2)nc2c1CCCC2,5.92
13,COc1ccc(OCC(=O)N/N=C(\C)CC(=O)Nc2ccc(OC)cc2[N+](=O)[O-])cc1,-93.8
14,O=C(N=Nc1c(O)[nH]c2ccccc12)c1ccc(CN2CCOCC2)cc1,22.9
15,Cn1c(=O)c2[nH]c(COc3ccc(C(C)(C)C)cc3)nc2n(C)c1=O,-55.1
16,Cc1ccc(S(=O)(=O)N2CCC(CN3C(=O)c4cccc5cccc(c45)C3=O)CC2)cc1,11.3
17,O=C(c1cc2ccccc2oc1=O)N1CCN(c2ncccn2)CC1,8.16
18,CCOc1ccccc1-n1c(=O)c2ccccc2c2ccccc2c1=O,-6.99
19,Cc1nc2c(-c3ccccc3)c(C)nn2c(C)c1CCC(=O)N1CCC2(CC1)OCCO2,-40.5
20,CCOc1ccc(C(=O)N/N=C(\c2ccccc2)c2ccccn2)cc1,-27
21,O=C1N(Cc2cccnc2)C[C@@H]2C[C@@H](c3cccc(OC4CCCC4)c3)N3CCC[C@@]123,-69.5
